# Hits are enriched below; roughly 7.4% of the tested compounds scored in any of these assays.
# FLuc modulator: inhibits or activates purified firefly luciferase, miR-21 counter-screen; purified FLuc, Km substrates, luminescence inhibition; 360,000 compounds, 6.9% hits; Potency, µM (highest dose often 57.5 µM), usual class: inhibitors; P08659; further: nearly all actives have a fitted effect of over 55% in size
# Target sequence (P08659 whole entry, looked up): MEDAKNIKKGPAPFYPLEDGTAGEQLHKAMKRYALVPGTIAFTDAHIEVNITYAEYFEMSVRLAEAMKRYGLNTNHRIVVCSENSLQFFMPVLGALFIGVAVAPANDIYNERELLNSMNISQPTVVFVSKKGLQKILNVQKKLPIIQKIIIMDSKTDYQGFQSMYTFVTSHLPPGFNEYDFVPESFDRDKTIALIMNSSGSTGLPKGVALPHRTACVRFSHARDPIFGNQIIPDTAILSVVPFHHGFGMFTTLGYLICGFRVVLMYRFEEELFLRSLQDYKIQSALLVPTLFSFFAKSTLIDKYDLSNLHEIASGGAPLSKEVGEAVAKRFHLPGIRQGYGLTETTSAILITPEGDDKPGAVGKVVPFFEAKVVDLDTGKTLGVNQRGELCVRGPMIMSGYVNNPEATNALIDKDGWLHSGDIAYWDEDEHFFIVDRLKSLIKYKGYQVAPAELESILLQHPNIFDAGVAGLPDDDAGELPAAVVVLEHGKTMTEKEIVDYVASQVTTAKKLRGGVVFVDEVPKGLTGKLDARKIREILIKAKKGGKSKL
#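 Biochemical qHTS of compounds, final roughly 60 µM downward over six points, against 10 nM purified firefly luciferase using Km concentrations of substrates (10 uM D-luciferin, 10 uM ATP) in Tris acetate pH 7.5 buffer; luminescence output.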
# ELG1 genotox: induces genotoxicity in HEK293T cells with luciferase-tagged ELG1. HEK293T ELG1-luciferase reporter, luminescence, 16 h. Potency, µM (highest dose often 46 µM), most hits filed as activators. 330,000 compounds, 1.3% hits; further: nearly all actives have a fitted effect of over 60% in size
#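 DMSO vehicle served as control against compound-treated ELG1-luciferase HEK293T cells; exposure lasted 16 hr at 37 °C and 5% CO2, followed by ONE-Glo luminescence detection after 30 min.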
# Rab9 prom act: activators of Rab9 promoter; Potency, µM (series often up to 9.22 µM), hits mostly activators; 320,000 compounds, 2.8% hits; Huh7 Rab9 promoter-luciferase reporter, luminescence, 24 h; further: nearly all actives have a fitted effect of over 60% in size
#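 Using Huh7 cells stably transfected with Rab9 promoter–luciferase, compounds were incubated 24 h at 37 °C, 5% CO2; luciferase luminescence was read 10 min after reagent addition.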
# NPC1 prom act: activators of NPC1 promoter | Potency, µM (doses to about 9.22 µM), usual class: activators | Huh7 NPC1 promoter luciferase reporter, 24 h | 320,000 compounds, 2.4% hits | AID 485313; further: nearly all actives have a fitted effect of over 60% in size
#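 NPC1 promoter–luciferase Huh7 cells; 24 h compound; luminescence.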
# SMN2 splice up: SMN2 splice variant enhancement | HEK293 SMN2-luciferase splicing reporter, luminescence, 30-36 h | Potency, µM (titrated, usually from 46.1 µM), most hits filed as activators | 210,000 compounds, 2.8% hits; further: nearly all actives have a fitted effect of over 55% in size
#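 HEK293 cells carry an SMN2 minigene-luciferase reporter in which exon 7 inclusion puts luciferase in frame. Cells were seeded at 2000 cells/well, attached for 10-12 hours, then exposed to compounds for 30-36 hours at 37C before ONE-Glo luminescence.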
# Luc counter: blocks Kinase-Glo luciferase, a counter-screen artifact; 200,000 compounds, 0.28% hits; Potency, µM (doses to about 38.3 µM), actives largely listed as inhibitors; Kinase-Glo luciferase, ATP luminescence, 8 min; further: nearly all actives have a fitted effect of over 60% in size
#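 Recombinant Kinase-Glo luciferase, 10 uM ATP (linear range), luciferin; imidazole pH 7.2 / KCl / MgCl2 / Tween / BSA buffer; 8 min RT; luminescence.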
# Hits are given with their value; - = inactive; ? = inconclusive; . = not tested or not shown; [ ] = dose if it differs, or a comment. The call rests on the fitted dose curve; in most records, active means well fitted curve in the direction sought with a large enough effect; inconclusive means small, poorly fitted or top-dose-only effect, or another doubt; inactive means no such curve, though single readings can be large; an effect the other way counts as inactive or inconclusive.
SMILES,FLuc modulator,ELG1 genotox,Rab9 prom act,NPC1 prom act,SMN2 splice up,Luc counter
COc1cc2nc(Nc3ccc(C)c(Cl)c3)nc(N)c2cc1OC,21µM,-,-,-,.,.
Cc1cc(Cl)ccc1OCC(=O)NNC(=O)c1ccco1,9.5µM,?,-,-,.,.
CN1C(=O)NC(c2ccccc2)C2=C1CN(c1cccc(C(F)(F)F)c1)C2=O (centres undefined),-,-,-,-,-,-
Cc1c(Cl)cccc1NC(=O)CCn1nc(C)c2c(C)n(-c3ccccc3)nc2c1=O,-,.,.,.,.,.
Cc1cccc(NC(=S)NC(=O)C2CC2)c1,?,?,-,-,.,.
CC(CNC(=O)COC(=O)c1cccnc1Cl)c1ccccc1 (centres undefined),-,-,-,-,.,.
O=C(Nc1ccccc1)c1ccc(NC(=O)C2CC2)cc1,7.6µM,21µM,2.8µM,1.6µM,.,.
S=c1[nH]nc(-c2ccncc2)n1/N=C/C=C/c1ccccc1,?,-,-,-,.,.
CCOC(=O)CCn1cnc2onc(-c3cc(OC)ccc3Cl)c2c1=O,-,.,.,.,-,.
Cn1cccc1C(=O)NNC(=O)COc1ccccc1Cl,15µM,-,-,-,.,.
Cc1ccc(-c2nc3ccsc3c(=O)o2)cc1,2.69µM,18.4µM,2.51µM,2.82µM,-,-
COC(=O)CCC(=O)c1oc2ccccc2c1N,21.3µM,?,-,-,-,-
COc1ccc(Cl)cc1NC(=O)CSc1nc(=O)[nH]c2c1CCC2,-,.,.,.,.,.
O=C(N/N=C/C(Br)=C/c1ccccc1)c1ccccc1F,11µM,18µM,3.2µM,3.5µM,.,.
O=C(Cn1nnc(-c2ccccc2)n1)c1ccccc1,?,-,-,-,-,-
CC(C)(C)c1ccc(C(=O)Nc2ccc(Cl)cc2)cc1,?,?,1.4µM,2.8µM,3.5µM,-
COC(=O)c1ccc(N=Nc2c(C)[nH]n(-c3ccccc3)c2=O)cc1,-,-,-,-,.,.
COc1ccccc1NC(=S)Nc1ccc2cn[nH]c2c1,?,-,-,-,-,-
Cc1nc(/N=C(\N)NC(=O)c2ccccc2)nc2ccccc12,?,-,?,-,18µM,-
CCOc1ccc(C(=O)Nc2cccc3nsnc23)cc1[N+](=O)[O-],-,-,-,-,.,.
Cc1cc(C(=O)COC(=O)Cn2c(C(F)(F)F)nc3ccccc32)c(C)n1Cc1ccco1,21µM,-,-,-,-,-
Cc1ccc(C(=O)Nc2nc(-c3ccccn3)cs2)s1,6.7µM,15µM,-,-,.,.
Cc1nc(SCC(=O)Nc2ccc3[nH]c(=O)[nH]c3c2)nc(C)c1C,.,-,.,.,.,.
C(#CC1CCCC1)c1ccc2c(c1)COc1c3ccccc3nn1-2,3.01µM,?,1µM,0.891µM,.,.
COc1ccc(S(=O)(=O)NCC(=O)N(CC(=O)NCC2CCCO2)Cc2ccccc2)cc1 (centres undefined),-,-,-,-,.,.
SMILES,FLuc modulator,ELG1 genotox,Rab9 prom act,NPC1 prom act,SMN2 splice up,Luc counter
COc1ccccc1C(=O)Nc1ccc2c(c1)CN(C(=O)CSC)CC2,24µM,-,-,-,.,.
CC(C)(O)C(=O)N=Nc1c(O)[nH]c2ccccc12,?,?,?,?,?,-
COC(=O)Cn1c(SCc2ccccc2)nc2ccccc21,15.1µM,?,-,-,-,-
Cc1nc(C)c(-c2csc(Nc3ccc(O)cc3C)n2)s1,-,-,-,-,.,.
CCOc1ccccc1NC(=O)c1ccc2ccccc2c1,21µM,-,?,?,.,.
COC(=O)c1ccccc1NC(=O)c1cc(-c2cccs2)on1,-,-,2.2µM,-,-,-
O=c1[nH]c(N/N=C/c2cc3c(cc2[N+](=O)[O-])OCO3)nc2ccccc12,-,-,-,-,.,.
Cc1cc(C(F)(F)F)n2ncc(-c3cccc(Br)c3)c2n1,-,-,-,-,-,-
CC(C)CC(=O)N/C(N)=N/c1nc2ccccc2o1,8.49µM,?,1.41µM,1.58µM,.,.
COc1ccc(CN2CCNC(=O)C2CC(=O)NCCN2CCCCC2=O)c(F)c1 (centres undefined),-,-,-,-,.,.
CC(=O)c1ccc(COC(=O)c2cc3ccccc3oc2=O)cc1,17µM,-,-,-,.,.
COc1ccccc1N1CCN(c2nc3c(S(=O)(=O)c4ccc(C)c(C)c4)nnn3c3ccc(Cl)cc23)CC1,-,.,.,.,-,.
COc1ccccc1NC(=O)NC1(C(=O)N2CCN(C)CC2)CCCCC1,-,-,-,-,.,.
O=C(Nc1nnc(S(=O)(=O)N2CCOCC2)s1)c1ccc(F)cc1,-,-,-,-,.,.
COCc1cc(=O)n2[nH]c(C(C)(C)C)cc2n1,-,-,-,-,.,.
O=C(COC(=O)COc1cccc(C(F)(F)F)c1)NC1CCCC1,-,-,-,-,.,.
O=C(Cn1c(/C=C/c2ccccc2)nc2ccccc21)Nc1ccc(F)cc1,4.8µM,?,?,-,?,-
N#Cc1c(NC(=O)c2ccccc2)sc2c1CCCCC2,?,?,0.56µM,0.79µM,0.63µM,-
Cn1cccc1C(=O)NC(=O)COC(=O)c1ccc(O)cc1,-,-,-,-,-,-
CCc1ccc(NC2=CC(=O)C(=O)c3ccccc32)cc1,11µM,-,-,-,.,.
O=C1NN(c2ccccc2)C(=O)/C1=C\c1ccc2c(c1)OCO2,5.4µM,-,-,-,.,.
CCn1nc(C(=O)Nc2ccc(S(=O)(=O)Nc3ncccn3)cc2)c2ccccc2c1=O,-,-,-,-,-,-
O=C(Nc1ccccc1)Nc1ccc2c(c1)CCC2,2.69µM,?,3.55µM,2.51µM,.,.
O=C(Nc1nnc(S(=O)(=O)N2CCCC2)s1)c1ccccc1Cl,4.8µM,-,-,-,.,.
CCCCN(C(=O)C1CC(=O)N(c2ccc(CC)cc2)C1)c1c(N)n(CCC)c(=O)[nH]c1=O (centres undefined),-,-,-,-,.,.
SMILES,FLuc modulator,ELG1 genotox,Rab9 prom act,NPC1 prom act,SMN2 splice up,Luc counter
O=C(Nc1c(C(=O)O)oc2ccccc12)c1ccc(C(F)(F)F)cc1,9.5µM,.,.,.,.,.
CCOC(=O)C1=C(CN(C)Cc2ccccc2)NC(=O)NC1c1ccc(OC(C)C)cc1 (centres undefined),-,.,.,.,-,.
COC(=O)c1ccc(-c2ccc(/C=N/NC(=O)CC3(C)OCCCO3)o2)cc1,?,-,?,?,11µM,-
O=C(CNC(=O)c1ccc2c(c1)OCO2)N/N=C(Br)/C=C/c1ccccc1,-,-,-,-,-,-
Cc1ccc(-c2noc(-c3cc4ccccc4oc3=O)n2)cc1,6µM,?,-,-,-,-
CC(C)(C)C1CCc2c(sc(NC(=O)C3CCCO3)c2C(N)=O)C1 (centres undefined),21µM,-,-,-,-,-
Cc1ccc(NC(=O)CSc2nnc(C)n2C2CC2)cc1S(=O)(=O)N1CCOCC1,-,-,-,-,.,.
Cc1cccn2c(=O)c(C(=O)NCCc3ccccc3)cnc12,4.78µM,.,.,.,.,.
